Luc counter: Counterscreen for Luciferase (Kinase-Glo TM) Inhibition; Luciferin 4-monooxygenase (Photuris pensylvanica), Q27757; Kinase-Glo luciferase, ATP luminescence, 8 min; Potency, µM (series often up to 38.3 µM), inactives show at the top dose activity change, negative = inhibition, most hits filed as inhibitors; 0.28% of 200,000 active; AID 1379, 2008; note: % is set by controls: 0 for no effect and ±100 for the full control effect; nearly all actives have a fitted effect of over 60% in size
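Recombinant Kinase-Glo luciferase, 10 uM ATP (linear range), luciferin; imidazole pH 7.2 / KCl / MgCl2 / Tween / BSA buffer; 8 min RT; luminescence.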
Rab9 prom act: qHTS Assay for Rab9 Promoter Activators. Huh7 Rab9 promoter-luciferase reporter, luminescence, 24 h. Potency, µM (series often up to 9.22 µM), for inactives: at the highest dose activation, negative = inhibition, usual class: activators. 2.8% of 320,000 active; note: % of control where 0% means no effect; nearly all actives have a fitted effect of over 60% in size
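Luminescence read-out: Huh7 cells stably expressing Rab9-luciferase, treated 24 h with compound at 37 °C, then lysed with luciferase reagent for 10 min at ambient before reading.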
ELG1 genotox: qHTS screen for small molecules that induce genotoxicity in human embryonic kidney (HEK293T) cells expressing luciferase-tagged ELG1; HEK293T ELG1-luciferase reporter, luminescence, 16 h; Potency, µM (titrated, usually from 46 µM), for inactives: at the highest dose activity change, positive = activation, actives largely listed as activators; 1.3% of 330,000 active; AID 504466, 2011; note: % of control where 0% means no effect; nearly all actives have a fitted effect of over 60% in size
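HEK293T cells expressing luciferase-tagged ELG1 were treated with compound or DMSO for 16 hr at 37°C. Luciferase activity was then read after 30 min with ONE-Glo at room temperature; rising signal flags genetic stress.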
SMN2 splice up: qHTS Assay for Enhancers of SMN2 Splice Variant Expression. Potency, µM (doses to about 46.1 µM), for inactives: at the highest dose activity change, positive = activation, usual class: activators. 2.8% of 210,000 active. HEK293 SMN2-luciferase splicing reporter, luminescence, 30-36 h; note: % of control where 0% means no effect; nearly all actives have a fitted effect of over 55% in size
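HEK293 cells carry an SMN2 minigene-luciferase reporter in which exon 7 inclusion puts luciferase in frame. Cells were seeded at 2000 cells/well, attached for 10-12 hours, then exposed to compounds for 30-36 hours at 37C before ONE-Glo luminescence.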
NPC1 promoter act: qHTS Assay for NPC1 Promoter Activators | Huh7 NPC1 promoter luciferase reporter, 24 h | Potency, µM (highest dose often 9.22 µM), without a hit: top-dose activation, actives largely listed as activators | 2.4% of 320,000 active; note: % of control where 0% means no effect; nearly all actives have a fitted effect of over 60% in size
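Readout is luciferase luminescence, reflecting NPC1 promoter activation in stably transfected Huh7 cells after 24 h compound exposure at 37 °C in reduced-serum medium with 10% FBS.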
FLuc counter: qHTS profiling assay for firefly luciferase inhibitor/activator using purifed enzyme and Km concentrations of substrates (counterscreen for miR-21 project); Luciferin 4-monooxygenase (Photinus pyralis), P08659; purified FLuc, Km substrates, luminescence inhibition; Potency, µM (highest dose often 57.5 µM), inactives show at the top dose activity change, negative = inhibition, usual class: inhibitors; 6.9% of 360,000 active; AID 588342, 2011;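 note: plate controls were vehicle for no effect and reference inhibitor for full effect; nearly all actives have a fitted effect of over 55% in size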
Target sequence (P08659 whole entry, looked up): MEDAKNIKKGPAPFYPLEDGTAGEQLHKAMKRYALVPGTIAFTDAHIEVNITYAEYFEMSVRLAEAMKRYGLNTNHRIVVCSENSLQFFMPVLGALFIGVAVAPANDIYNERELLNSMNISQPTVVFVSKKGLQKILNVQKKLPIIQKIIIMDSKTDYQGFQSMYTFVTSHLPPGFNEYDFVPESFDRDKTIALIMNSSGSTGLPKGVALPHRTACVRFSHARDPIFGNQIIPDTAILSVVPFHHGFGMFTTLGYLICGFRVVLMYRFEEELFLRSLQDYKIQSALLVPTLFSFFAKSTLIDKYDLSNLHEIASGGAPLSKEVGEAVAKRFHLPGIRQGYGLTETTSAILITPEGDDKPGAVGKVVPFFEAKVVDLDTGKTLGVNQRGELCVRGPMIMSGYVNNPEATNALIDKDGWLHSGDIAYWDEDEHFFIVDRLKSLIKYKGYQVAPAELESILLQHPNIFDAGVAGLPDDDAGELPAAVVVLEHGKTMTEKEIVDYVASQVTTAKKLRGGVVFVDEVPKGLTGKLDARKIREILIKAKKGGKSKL
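Purified P. pyralis luciferase, 10 nM final, with Km-level 10 uM D-luciferin and 10 uM ATP in 50 mM Tris acetate pH 7.5, 10 mM Mg acetate, 0.01% Tween-20, 0.05% BSA; 6-point qHTS titration about 60 µM downward; luminescence read.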
* marks the source's active call; other numbers are inactive results; ? = inconclusive; . = not tested or not shown; [ ] = another dose, or the depositor's remark. In the library only some 7.5% were active in any assay of this set; here they are far more common. Calls come from the whole dose curve; as a rule, active = well fitted curve in the direction sought with a large enough effect; inconclusive = small, poorly fitted or top-dose-only effect, or another doubt; inactive = no such curve, though single readings can be large; an effect the other way counts as inactive or inconclusive. Potency is the fitted concentration of half-maximal effect.

SMILES | Luc counter | Rab9 prom act | ELG1 genotox | SMN2 splice up | NPC1 promoter act | FLuc counter
Cc1ccc(-c2cc3cccc[n+]3cc2-c2ccc(C)cc2)cc1 | 0% | -36% | -6% | -62% | -28% | 1%
O=C(CSc1ncc2c(n1)-c1ccccc1N(Cc1ccc(F)cc1)S2(=O)=O)NCc1ccccc1 | . | . | . | . | . | 2%
O=C(OCC(=O)N1CCN(C(=O)c2ccco2)CC1)c1cc(-c2ccco2)nc2ccccc12 | -3% | -10% | -2% | -7% | -5% | 15µM*
N/C(Cc1cccs1)=N\OC(=O)COc1ccc(Br)cc1Cl | -5% | 25% | ? | 6% | ? | 11µM*
CSc1cccc(NC(C)=O)c1 | -7% | -1% | 0% | 5% | 2% | -15%
CCOc1ccc(CNc2cc(C)nc3nc(-c4cccc(C)c4)nn23)cc1OC | . | . | . | . | . | 5.4µM*
CCCOC(=O)c1ccc(Nc2nc3ccccc3nc2-n2nc(C)cc2C)cc1 | . | . | . | 5% | . | 1%
CCc1nc(-c2ccc(C)c(S(=O)(=O)N3CCN(c4ccc(C(C)=O)cc4)CC3)c2)no1 | . | . | . | . | . | -9%
COC(=O)N1CCC[C@@]2(CCN(Cc3cc(C(F)(F)F)cc(C(F)(F)F)c3)C2)C1 | -3% | . | . | -3% | . | .
COc1ccc(C(=O)O/N=C(\N)c2ccc(OC)c(OC)c2)cc1 | . | ? | ? | . | 26% | 7.6µM*
CCOc1ccc(-c2nnc(SCC(=O)NCc3ccccc3Cl)o2)cc1 | . | . | . | . | . | 17µM*
COc1cc(COC(=O)Oc2ccc(CNC(C)=O)cc2OC)c([N+](=O)[O-])cc1OC | . | -5% | 4% | . | -3% | -4%
Cc1cc(NC(=O)c2ccc(-c3ccccc3F)o2)no1 | -1% | 4.5µM* | ? | 13µM* | 3.5µM* | 15µM*
CC1CCN(c2nc3ccc(C(=O)NCCCN4CCCCC4C)cc3s2)CC1 (configuration not stated) | . | -46% | ? | . | -18% | ?
O=C(O)COc1ccc2c(-c3ccccc3)cc(=O)oc2c1 | -1% | 16% | 10% | ? | 10% | 19µM*
CC(=O)c1cccc(NC(=O)NC2CCCCC2)c1 | 12% | -5% | 1% | 13% | 3% | ?
O=C(NC1CCCCC1)C1CC(=O)N(CCc2ccc(F)cc2)C1 (configuration not stated) | . | 0% | -3% | . | -3% | -1%
Cc1nn(C)cc1/C=C/C(=O)c1ccc(O)cc1 | -6% | ? | 21µM* | -10%[1.84 µM] | ? | 13µM*
CCC(=O)Nc1ccc2c(c1)C(=O)c1ccccc1C2=O | -2% | 1.3µM* | ? | 11µM* | 1.6µM* | 3.8µM*
COc1ccccc1C(=O)Nc1nnc(SCc2cc(=O)n3ccc(C)cc3n2)s1 | . | . | . | . | . | -14%
O=C(Nc1ccc(NC(=O)c2ccccc2F)cc1)c1cccs1 | . | 3.5µM* | ? | . | ? | -15%
Cc1ccccc1CN1C(=O)c2ccccc2S(=O)(=O)c2ccc(C(=O)OCC3CCCO3)cc21 (configuration not stated) | . | . | . | . | . | -8%
COc1ccc2c(c1)CCc1c(C(=O)NCc3ccco3)noc1-2 | 0% | 1.6µM* | ? | 7.1µM* | 3.5µM* | 7.6µM*
O=C(CCl)Oc1ccc2occ(C(=O)c3cccs3)c2c1 | 0% | ? | 12µM* | -1% | 28% | 24µM*
CCc1nnc(NC(=O)c2cc(Cl)ccn2)s1 | . | 2.5µM* | 16µM* | . | 2.2µM* | 15µM*
Cc1cc(NC(=O)c2ccccc2)ncc1NC(=O)c1ccco1 | 2.2µM* | 1.4µM* | 1.6µM* | 8.9µM* | 2µM* | 11µM*
CC1=NN(C(N)=S)C(=O)C1N=Nc1cccc([N+](=O)[O-])c1 (configuration not stated) | . | ? | 2% | . | 3.5µM* | 12µM*

Assay outcomes as filed in PubChem.
